# From PubChem BioAssay
# A selection: hits, their analogues and other compounds. The true share with any hit is near 0.78%.
# NCOA1 inh: SRC1 coactivator transcriptional activity inhibitors, primary screen, cell-based, luminescence. Nuclear receptor coactivator 1 (Homo sapiens), Q15788. HEK293 GAL4-SRC1 luciferase reporter. inhibition, % at 3.6 µM. 360,000 tested, 0.12% active. AID 588354, 2011;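 active = inhibition above the campaign mean plus 3 SD, with each screening campaign given its own cutoff, cut at about 60% in these data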
# LMP1 NFkB inh: EBV LMP1-driven NF-kappaB luciferase reporter inhibitors, primary screen, cell-based, luminescence, single point; LMP1-induced NF-kappaB luciferase reporter cells; inhibition, % at 12.5 µM; 350,000 tested, 0.69% active; AID 504558, 2011; in the data active = inhibition above about 41%
# NCOA3 inh: SRC3 coactivator transcriptional activity inhibitors, primary screen, cell-based, luminescence; Nuclear receptor coactivator 3 (Homo sapiens), Q9Y6Q9; HEK293 GAL4-SRC3 luciferase reporter; inhibition, % at 3.6 µM; 360,000 tested, 0.17% active;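 active = inhibition above a per-campaign cutoff, the mean of all compounds plus 3 SD, cut at about 60% in these data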;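 also: higher means less SRC3-driven luciferase light from the GAL4 reporter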
# SRC2 inh: inhibition of GAL4-SRC2 driven luciferase reporter, primary screen, SRC2 inhibitor project, cell-based, luminescence; inhibition, % at 9 µM; 370,000 tested, 0.17% active; AID 651957, 2012; HEK293 GAL4-SRC2 luciferase reporter;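 active = inhibition above the mean inhibition of all tested compounds plus 3 SD, set per campaign, cut at about 52% in these data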
# NR5A2 inv ag: LRH-1 (NR5A2) inverse agonists, primary screen, cell-based, luminescence, HEK293T, StAR-luciferase reporter; inhibition, % at 3.6 µM; Nuclear receptor subfamily 5 group A member 2 (Homo sapiens), O00482; 360,000 tested, 0.13% active; LRH-1 transfected, 24 h;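 active = inhibition above the mean inhibition of all tested compounds plus 3 SD, cut at about 73% in these data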
# Hits are given with their value; i = inactive; nt = no result given.
SMILES,NCOA1 inh,LMP1 NFkB inh,NCOA3 inh,SRC2 inh,NR5A2 inv ag
Cc1ccc(S(=O)(=O)NC2CCCC2)cc1C,i,i,i,i,i
O=C(NC1CC1)c1cc(-c2ccc(Br)cc2)nc2ccccc12,i,42,i,i,i
CC1(C)N=C(N)N=C(N)N1c1ccccc1,i,i,i,i,i
CCN(CC)CCn1nc2c3c(cccc3c1=O)-c1ccccc1-2,73,i,i,i,77
COCc1cn(-c2cccc(-c3noc4c3C(=O)N(CC(=O)N3CCOCC3)CC4)c2)nn1,nt,nt,nt,i,nt
COc1cc(OC)c(OC)cc1/C=N/NC(=O)c1cccc(S(=O)(=O)N2CCOCC2)c1,i,i,i,i,i
Cc1cccc(NC2=C/C(=N/S(=O)(=O)c3cccs3)c3ccccc3C2=O)c1,i,i,i,i,i
COc1cc(OC)nc(-n2ncc(Br)c(Br)c2=O)n1,i,65,i,i,i
CCSc1nc2c(c(=O)n1-c1ccc(F)cc1)SCC2,i,i,i,i,i
O=C(Cc1ccccc1[N+](=O)[O-])NC1CC1,i,i,i,i,i
Nc1ccc(-c2ncc(-c3ccccc3)o2)cc1,i,i,i,79.5,i
O=C(O)CCN1C(=O)C2C3c4ccccc4C(c4ccccc43)[C@@H]2C1=O (some centres not stated),i,i,i,i,i
O=C(COC(=O)CCc1c[nH]c2ccccc12)NCc1ccccc1,i,i,i,i,i
CCOC(=O)C1=NOC(C(=O)NCCO)(C(=O)C2CC2)C1 (configuration not stated),nt,nt,nt,i,nt
COc1ccc(-c2cn(-c3ccc(OC)cc3)c3[n+]2-c2ccccc2CC3)cc1,i,i,69.2,i,i
O=c1cnnc(N/N=C/c2ccccn2)[nH]1,66,76,83,i,92
CCN1CCN(Cc2ccc(NC(=O)c3ccc(C)c(NC(=O)c4cccc5[nH]ccc45)c3)cc2C(F)(F)F)CC1,i,61.7,i,i,i
C=CCN1CCc2c(cc(O)c(O)c2Cl)C(c2ccccc2)C1 (configuration not stated),i,i,i,i,i
Cc1ccc2cc(CN(Cc3ccco3)S(=O)(=O)c3c(C)ccc4nsnc34)c(=O)[nH]c2c1,i,i,i,77.2,i
COC(=O)c1ccc(CSc2nc3c(c(=O)n2-c2ccc(C)cc2)SCC3)o1,i,70,i,i,i
N#Cc1ccc(NCCCN2CCC(C(O)(c3ccccc3)c3ccccc3)CC2)cc1,nt,nt,nt,i,nt
O=C(Nc1nnc(-c2ccccc2)o1)NC1CCCCC1,i,68,i,i,i
Cc1c(CCCl)c(Cl)n2c(nc3ccccc32)c1C#N,i,66.4,i,i,i
COCCCNC(=O)C[C@H]1C[C@@]2(C(=O)OC)C(=C[C@H](COCc3ccccc3)O[C@@H]2C)N(Cc2cccc3ccccc23)C1=O,nt,nt,nt,i,nt
O=[N+]([O-])c1ccc(S(=O)(=O)c2cccc(C(F)(F)F)c2)nc1,i,76,i,nt,i
SMILES,NCOA1 inh,LMP1 NFkB inh,NCOA3 inh,SRC2 inh,NR5A2 inv ag
CCc1nnn2c1Cn1c3ccccc3c(=O)n1[C@@H](C(C)C)C2,nt,nt,nt,i,nt
CCN(CC)c1ccc(C(=O)NNC(=O)CCl)cc1,i,i,i,i,i
COc1ccc2c(c1)CNC2CS(=O)(=O)NC1CCCC1 (configuration not stated),nt,nt,nt,i,nt
CN(C)c1ccc(NC(=O)NC2CCCCN(Cc3cccc(Cl)c3)C2=O)cc1 (configuration not stated),nt,nt,nt,i,nt
CC(c1ccccc1)c1nnc(NC(=O)Nc2ccccc2F)s1 (configuration not stated),i,46,i,i,i
CC(=O)N(C)C1=C(N2CCOCC2)C(=O)c2ccccc2C1=O,84.6,i,87.2,nt,99.6
Cc1noc(C)c1NC(=O)Nc1ccc2c(c1)C(=O)N(C)[C@H]1CC[C@H](CC(=O)NCc3ccc(Cl)cc3)O[C@@H]1CO2,nt,nt,nt,i,nt
Cc1ccc(N(Cc2cc3ccccc3[nH]c2=O)C(=O)c2ccco2)c(C)c1,i,40,i,i,i
N#Cc1ccc(-c2csc(NNC(=O)c3ccc(Br)cc3)n2)cc1,i,55,i,i,i
O=C(NCc1cccnc1)/C(=C\c1ccc(-c2cccc(Cl)c2)o1)S(=O)(=O)c1ccccc1,i,i,82,63,i
Cc1ccc(-c2c(NC(=O)C3CC3)nc3ncccn23)cc1,nt,nt,nt,i,nt
CCN(CC)c1ccc(C(=C2C=CC(=[N+](CC)CC)C=C2)c2ccccc2)cc1,i,95.0,61.8,94.3,94.9
COc1ccc(C2=Nn3c(nnc3C3CCCCC3)SC2)cc1,nt,nt,nt,i,nt
CC(=O)Nc1ccc(NC(=O)c2ccco2)cc1,i,i,i,i,i
CN(C)S(=O)(=O)c1ccc(C(=O)Nc2nnc(SCC(=O)NCC3CCCO3)s2)cc1 (configuration not stated),i,i,i,i,i
Cc1ccccc1CN1CCCCC(NC(=O)Nc2cccc([N+](=O)[O-])c2)C1=O (configuration not stated),nt,nt,nt,i,nt
O=C(O)C1CC=CCC1C(=O)Nc1ccc2c(c1)OCCO2 (configuration not stated),i,i,i,56,i
CC(/C=N/NC(=O)CSc1nnc(SCc2ccc(C)cc2)s1)=C\c1ccco1,nt,nt,nt,i,nt
CC(C)(C)c1ccc(C(=O)Nc2ccc(CC(=O)O)cc2)o1,i,72,i,87,i
Cc1ccc2nc(C(F)(F)F)c(C#N)c(N)c2c1,i,i,i,54,i
CCN1CCN(Cc2ccc(NC(=O)c3ccc(C)c(NC(=O)c4cc(-c5ccc(Br)cc5)n[nH]4)c3)cc2C(F)(F)F)CC1,i,44.5,i,i,i
O=C(Nc1ccncc1)c1cncc(Br)c1,i,i,i,i,i
O=C(CCCN1C(=O)/C(=C/c2ccccc2Cl)SC1=S)NNC(=O)c1ccccc1Cl,i,44,i,83,i
COc1cccc(N/C(N)=N/c2nc(C)cc(=O)[nH]2)c1,i,i,i,nt,i
Cc1ccc(N2CCN(/N=C\c3cccnc3)CC2)cc1,nt,nt,nt,i,nt
SMILES,NCOA1 inh,LMP1 NFkB inh,NCOA3 inh,SRC2 inh,NR5A2 inv ag
COc1ccc(-c2nc3ccccc3n2Cc2ccc(C)cc2)cc1,i,i,i,i,i
CC1(C)C2CCC(C2)C1(C)NC(=O)CN1CCCC1 (configuration not stated),i,i,i,i,i
COC(=O)[C@]12C[C@H](CC(=O)NCCc3ccccc3OC)C(=O)N(Cc3ccc4c(c3)OCO4)C1=C[C@H](C(C)C)O[C@@H]2C1CC1,nt,nt,nt,i,nt
Cc1ccc(NC(=O)/C=C/c2ccc([N+](=O)[O-])s2)c(C)c1,i,84.2,i,i,i
O=C(CSc1nnc(NC(=O)c2cccc(F)c2)s1)NCC1CCCO1 (configuration not stated),i,i,i,i,i
O=C(NN1C(=O)C2C3C=CC(C4CC34)C2C1=O)c1cccc(Cl)c1 (configuration not stated),i,71,i,i,i
O=C(O)CN1C(=O)/C(=C\c2cc(Br)ccc2OCc2ccccc2Cl)SC1=S,i,i,i,i,i
